PubChem BioAssay (NCATS)
Inconclusive results are not listed. Activity calls are given as the source filed them. Calls follow the shape of the dose curve; as a rule, active = well fitted cell-killing curve with a large enough effect; inconclusive = small, poorly fitted or top-dose-only effect, or effect the other way; inactive = flat fitted curve, though single readings scatter.

Tested on: JEG-3
Assay: Primary qHTS to identify gynecologic anti-cancer compounds using libraries of approved drugs and bioactive compounds (AID 1345084); also: nearly all actives have a fitted effect of over 55% in size
Conditions: Gynecologic cancer cell panel viability, ATPlite luminescence, 48 h; series mostly up to 57.5 µM; activity change, negative = cytotoxicity: at the top concentration
Summary of the method: (§1)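 Five-concentration response, 48 h; readout is ATP-driven luciferase luminescence.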
% is scaled to controls: 0 for no effect and ±100 for the full control effect; potency is read from the fitted curve at half-maximal effect.

Structure (SMILES)	activity change, negative = cytotoxicity
Fc1ccc(N2CCCCC2)c(NC(=S)c2ccncc2)c1	17.5% (inactive)
CCC(C(C)O)n1ncn(-c2ccc(N3CCN(c4ccc(OCC5COC(Cn6cncn6)(c6ccc(F)cc6F)C5)cc4)CC3)cc2)c1=O (stereo unspecified)	1.49% (inactive)
NC(=O)N1CCC(CC(=O)N2CCC(C3c4ncc(Br)cc4CCc4cc(Cl)cc(Br)c43)CC2)CC1 (stereo unspecified)	0.53% (inactive)
CC(C)c1cccc(C(C)C)c1NC(=O)Nc1ccc(Sc2ccc([N+](=O)[O-])cc2)cc1	12.7% (inactive)
CCCCNc1ncc(-c2ccc(CN3CCOCC3)cn2)c(NC2CCC(O)CC2)n1 (stereo unspecified)	1.24% [at 25.3 µM] (inactive)
COc1ccc2nc3n[nH]c(C)c3c(NCCOCCO)c2c1	18% (inactive)
Nc1nccc(-c2c(-c3ccc(F)cc3)ncn2C2CCCCC2)n1	-17.4% (inactive)
CC(=O)C1(C)CCC2C3C=C(C)C4=CC(=O)CCC4(C)C3CCC21C (stereo unspecified)	6.76% (inactive)
CC(=O)OC1C(OC(=O)c2ccccc2)C2C(=C(C)CCC2(C)C)C23CCC(C)(C2)C(=O)CC13 (stereo unspecified)	-0.0106% [at 25.3 µM] (inactive)
COc1ccc2[nH]c(=O)c3c(c2c1)OC(C)(C)C=C3	-11.5% (inactive)
CCCc1ccc(OCC(=O)N(Cc2nc(-c3cccnc3)no2)C(C)C)cc1	-1.03% (inactive)
CC(C)OC(=O)N1CCC(Oc2ncnc3c2cnn3-c2ccc(S(C)(=O)=O)cc2F)CC1	1.06% (inactive)
Cc1c(C2=CCN(C(=O)N(C)C(C)C)CC2)nnn1-c1cccnc1F	-0.851% (inactive)
CCCc1cc2c(N3CCN(C4=NCC(C)(C)S4)CC3)ncnc2s1	-6.71% (inactive)
O=C(NCCO)c1cccc(-c2cc(Nc3ccc(OC(F)(F)F)cc3)ncn2)c1	-6.21% (inactive)
CS(=O)(=O)Nc1ccc2oc3c(OC(F)F)ccc(C(=O)Nc4c(Cl)cncc4Cl)c3c2c1	1.09% (inactive)
O=c1cc(NCCCN[C@@H]2CCOc3c(Br)cc(Br)cc32)[nH]c2ccsc12	16.7% (inactive)
Clc1ncoc1-c1c[nH]c2ccccc12	5.18% (inactive)
CCn1c(=O)c(-c2ccc(Cl)cc2Cl)cc2cnc(Nc3ccc(N4CCNCC4)c(F)c3)nc21	20.5% (inactive)
C=C1C(=O)O[C@@H]2[C@H]1CC[C@H](C)[C@]1(CCC(=O)O1)C2(C)O (stereo partly specified)	-2.21% (inactive)
O=C(NCCCNc1nc(Nc2cccc(CN3CCOCC3)c2)ncc1C1CC1)C1CCC1	-18.8% (inactive)

Tested on: OV90
Assay: as above
Conditions: Gynecologic cancer cell panel viability, ATPlite luminescence, 48 h; series mostly up to 57.5 µM; activity change, negative = cytotoxicity: at the top concentration
Summary of the method: as §1

Structure (SMILES)	activity change, negative = cytotoxicity	Potency
O=C(Nc1ccn(Cc2ccc(O)cc2C(F)(F)F)n1)c1c(F)cccc1F	6.33% (inactive)	–
CN(C)C(=O)Nc1cccc(-c2ccc(N(C)C)cc2)c1	-3.59% (inactive)	–
Cc1cc(C(=O)Nc2cc(Nc3ccc4c(/C=C/c5ccccn5)n[nH]c4c3)ccc2F)n(C)n1	-5.59% (inactive)	–
COc1nc2ccc(Br)cc2cc1[C@@H](c1ccccc1)[C@@](O)(CCN(C)C)c1cccc2ccccc12	15.5% (inactive)	–
Cn1ncc(Cl)c1-c1cc(C(=O)N[C@H](CN)Cc2ccc(F)c(F)c2)oc1Cl	–	14.1 µM (active)
C=C1CC[C@@H](O)[C@]2(C)C[C@H]3OC(=O)C(=C)[C@H]3CC12 (stereo partly specified)	-11.8% (inactive)	–
COc1ccc(N2CCN(C(=O)c3cc4c(s3)-c3ccccc3S(=O)(=O)C4)CC2)cc1	0.0566% (inactive)	–
C=C1/C(=C/C=C2\CCC[C@]3(C)[C@@H]([C@@H](C)OCCC(O)(CC)CC)CC[C@@H]23)C[C@@H](O)C[C@@H]1O	0.191% (inactive)	–
CCOc1cc(C(C)(C)C)ccc1C1=N[C@@](C)(c2ccc(Cl)cc2)[C@@](C)(c2ccc(Cl)cc2)N1C(=O)N1CCN(CC(=O)N2CCOCC2)CC1	-3.67% [at 38.5 µM] (inactive)	–
O=C(NO)c1ccc(CC(=O)N(CCO)c2ccccc2)cc1	-21.2% (inactive)	–
Fc1ccc(N2CCCCC2)c(NC(=S)c2ccncc2)c1	2.79% (inactive)	–
CCC(C(C)O)n1ncn(-c2ccc(N3CCN(c4ccc(OCC5COC(Cn6cncn6)(c6ccc(F)cc6F)C5)cc4)CC3)cc2)c1=O (stereo unspecified)	1.86% (inactive)	–
CC(C)c1cccc(C(C)C)c1NC(=O)Nc1ccc(Sc2ccc([N+](=O)[O-])cc2)cc1	0% (inactive)	–
CCCCNc1ncc(-c2ccc(CN3CCOCC3)cn2)c(NC2CCC(O)CC2)n1 (stereo unspecified)	6.28% [at 25.3 µM] (inactive)	–
CN1CCN(S(=O)(=O)c2ccc(-c3cnc(N)c(C(=O)Nc4cccnc4)n3)cc2)CC1	1.57% [at 25.3 µM] (inactive)	–
COc1ccc2nc3n[nH]c(C)c3c(NCCOCCO)c2c1	-4.21% (inactive)	–
CC(=O)C1(C)CCC2C3C=C(C)C4=CC(=O)CCC4(C)C3CCC21C (stereo unspecified)	2.23% (inactive)	–
COc1ccc2[nH]c(=O)c3c(c2c1)OC(C)(C)C=C3	8.91% (inactive)	–
O=C(N[C@@H]1CCCc2c1cnn2-c1ccc(F)cc1F)c1ccccn1	0.0765% (inactive)	–
CCCc1ccc(OCC(=O)N(Cc2nc(-c3cccnc3)no2)C(C)C)cc1	-3.57% (inactive)	–
CC(C)OC(=O)N1CCC(Oc2ncnc3c2cnn3-c2ccc(S(C)(=O)=O)cc2F)CC1	2.26% (inactive)	–
Cc1c(C2=CCN(C(=O)N(C)C(C)C)CC2)nnn1-c1cccnc1F	-0.133% (inactive)	–
O=C(NCCO)c1cccc(-c2cc(Nc3ccc(OC(F)(F)F)cc3)ncn2)c1	-1.56% (inactive)	–
CS(=O)(=O)Nc1ccc2oc3c(OC(F)F)ccc(C(=O)Nc4c(Cl)cncc4Cl)c3c2c1	3.68% (inactive)	–
O=c1cc(NCCCN[C@@H]2CCOc3c(Br)cc(Br)cc32)[nH]c2ccsc12	-2.52% (inactive)	–
Clc1ncoc1-c1c[nH]c2ccccc12	10.9% (inactive)	–
CCn1c(=O)c(-c2ccc(Cl)cc2Cl)cc2cnc(Nc3ccc(N4CCNCC4)c(F)c3)nc21	-4.25% (inactive)	–
C=C1C(=O)O[C@@H]2/C=C(\C)CC/C=C(\C)CC[C@@H]12	-17% (inactive)	–
C=C1C(=O)O[C@@H]2[C@H]1CC[C@H](C)[C@]1(CCC(=O)O1)C2(C)O (stereo partly specified)	-6.12% (inactive)	–
O=C(NCCCNc1nc(Nc2cccc(CN3CCOCC3)c2)ncc1C1CC1)C1CCC1	-27.5% (inactive)	–
